# Source: ChEMBL document CHEMBL1961873, “Compounds: GSK PKIS; Assays: Nanosyn kinase panel” (2012)
# Assays:
# [1] = target: Fibroblast growth factor receptor 4 (Homo sapiens) (UniProt P22455); details: at 1 µM;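 note: reported figure is the averaged percent inhibition of FGFR4, from the GSK PKIS kinase screening panel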
# [2] = target: Tyrosine-protein kinase Fgr (Homo sapiens) (UniProt P09769); details: at 0.1 µM
# [3] = target: Tyrosine-protein kinase Fgr (Homo sapiens) (UniProt P09769); details: at 1 µM
# [4] = target: Vascular endothelial growth factor receptor 1 (Homo sapiens) (UniProt P17948); details: at 0.1 µM
# [5] = target: Vascular endothelial growth factor receptor 1 (Homo sapiens) (UniProt P17948); details: at 1 µM
# [6] = target: Receptor-type tyrosine-protein kinase FLT3 (Homo sapiens) (UniProt P36888); details: at 0.1 µM
# [7] = target: Receptor-type tyrosine-protein kinase FLT3 (Homo sapiens) (UniProt P36888); details: at 1 µM
# [8] = test system: T1, Receptor-type tyrosine-protein kinase FLT3 (Homo sapiens), P36888 [D835Y]; details: at 0.1 µM
# T1 sequence (whole entry): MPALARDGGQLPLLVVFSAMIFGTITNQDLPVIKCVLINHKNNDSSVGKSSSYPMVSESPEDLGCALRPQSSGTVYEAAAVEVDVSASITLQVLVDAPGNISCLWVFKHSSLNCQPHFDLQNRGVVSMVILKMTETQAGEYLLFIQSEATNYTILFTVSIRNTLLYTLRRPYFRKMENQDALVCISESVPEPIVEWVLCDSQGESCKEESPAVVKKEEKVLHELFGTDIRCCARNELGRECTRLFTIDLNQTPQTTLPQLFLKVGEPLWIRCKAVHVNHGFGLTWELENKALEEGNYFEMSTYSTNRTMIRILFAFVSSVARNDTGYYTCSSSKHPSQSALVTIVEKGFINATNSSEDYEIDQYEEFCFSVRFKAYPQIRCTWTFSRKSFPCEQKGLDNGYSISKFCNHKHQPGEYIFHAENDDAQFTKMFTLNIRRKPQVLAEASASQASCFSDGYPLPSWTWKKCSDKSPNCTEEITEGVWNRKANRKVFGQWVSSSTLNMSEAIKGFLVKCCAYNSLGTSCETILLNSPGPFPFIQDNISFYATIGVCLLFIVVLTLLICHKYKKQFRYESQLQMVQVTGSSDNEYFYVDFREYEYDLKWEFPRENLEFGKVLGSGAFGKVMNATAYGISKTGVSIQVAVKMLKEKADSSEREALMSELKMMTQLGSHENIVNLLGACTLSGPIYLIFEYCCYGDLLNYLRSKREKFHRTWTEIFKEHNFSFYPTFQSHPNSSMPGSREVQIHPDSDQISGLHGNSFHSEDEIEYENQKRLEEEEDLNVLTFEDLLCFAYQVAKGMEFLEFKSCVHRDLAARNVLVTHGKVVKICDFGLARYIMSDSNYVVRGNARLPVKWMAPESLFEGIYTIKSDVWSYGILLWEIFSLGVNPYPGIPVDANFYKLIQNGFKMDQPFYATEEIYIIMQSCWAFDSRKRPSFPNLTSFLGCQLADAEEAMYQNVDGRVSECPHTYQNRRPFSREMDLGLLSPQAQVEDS
# [9] = target: Non-receptor tyrosine-protein kinase TYK2 (Homo sapiens) (UniProt P29597); details: at 1 µM;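 note: values are mean percent inhibition of TYK2 kinase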
# Sequence of Non-receptor tyrosine-protein kinase TYK2 (Homo sapiens) (P29597 whole entry): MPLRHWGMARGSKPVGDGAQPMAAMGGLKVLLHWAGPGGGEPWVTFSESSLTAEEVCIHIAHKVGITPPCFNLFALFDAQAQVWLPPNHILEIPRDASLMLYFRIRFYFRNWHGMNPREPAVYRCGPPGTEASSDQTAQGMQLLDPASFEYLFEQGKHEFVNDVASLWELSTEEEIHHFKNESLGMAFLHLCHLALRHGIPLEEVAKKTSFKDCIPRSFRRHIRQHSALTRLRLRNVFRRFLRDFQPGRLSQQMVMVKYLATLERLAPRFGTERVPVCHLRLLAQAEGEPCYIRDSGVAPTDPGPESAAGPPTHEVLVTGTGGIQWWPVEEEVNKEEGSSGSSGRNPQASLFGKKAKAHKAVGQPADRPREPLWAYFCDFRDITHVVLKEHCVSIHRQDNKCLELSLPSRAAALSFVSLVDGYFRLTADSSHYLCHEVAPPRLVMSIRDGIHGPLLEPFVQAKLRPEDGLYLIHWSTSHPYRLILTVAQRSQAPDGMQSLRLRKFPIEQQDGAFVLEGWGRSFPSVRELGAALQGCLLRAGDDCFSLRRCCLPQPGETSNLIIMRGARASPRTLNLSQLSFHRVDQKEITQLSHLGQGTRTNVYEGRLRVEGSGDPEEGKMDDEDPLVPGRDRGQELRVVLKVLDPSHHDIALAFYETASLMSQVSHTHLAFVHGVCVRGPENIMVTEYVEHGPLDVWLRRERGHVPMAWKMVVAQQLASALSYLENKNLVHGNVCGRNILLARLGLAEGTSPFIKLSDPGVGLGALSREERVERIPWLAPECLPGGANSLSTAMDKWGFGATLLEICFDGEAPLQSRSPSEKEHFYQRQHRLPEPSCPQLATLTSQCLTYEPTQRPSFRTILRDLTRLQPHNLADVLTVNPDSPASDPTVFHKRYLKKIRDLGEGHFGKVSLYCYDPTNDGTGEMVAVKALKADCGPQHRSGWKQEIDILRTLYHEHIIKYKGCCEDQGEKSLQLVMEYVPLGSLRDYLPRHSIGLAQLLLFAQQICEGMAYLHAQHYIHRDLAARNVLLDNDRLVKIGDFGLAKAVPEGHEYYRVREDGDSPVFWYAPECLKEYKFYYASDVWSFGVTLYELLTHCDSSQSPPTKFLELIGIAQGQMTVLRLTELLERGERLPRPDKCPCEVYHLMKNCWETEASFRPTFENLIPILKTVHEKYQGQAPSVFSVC
# [10] = target: T2, Tyrosine-protein kinase receptor TYRO3 (Homo sapiens) (UniProt Q06418); details: at 0.1 µM
# T2 sequence (whole entry): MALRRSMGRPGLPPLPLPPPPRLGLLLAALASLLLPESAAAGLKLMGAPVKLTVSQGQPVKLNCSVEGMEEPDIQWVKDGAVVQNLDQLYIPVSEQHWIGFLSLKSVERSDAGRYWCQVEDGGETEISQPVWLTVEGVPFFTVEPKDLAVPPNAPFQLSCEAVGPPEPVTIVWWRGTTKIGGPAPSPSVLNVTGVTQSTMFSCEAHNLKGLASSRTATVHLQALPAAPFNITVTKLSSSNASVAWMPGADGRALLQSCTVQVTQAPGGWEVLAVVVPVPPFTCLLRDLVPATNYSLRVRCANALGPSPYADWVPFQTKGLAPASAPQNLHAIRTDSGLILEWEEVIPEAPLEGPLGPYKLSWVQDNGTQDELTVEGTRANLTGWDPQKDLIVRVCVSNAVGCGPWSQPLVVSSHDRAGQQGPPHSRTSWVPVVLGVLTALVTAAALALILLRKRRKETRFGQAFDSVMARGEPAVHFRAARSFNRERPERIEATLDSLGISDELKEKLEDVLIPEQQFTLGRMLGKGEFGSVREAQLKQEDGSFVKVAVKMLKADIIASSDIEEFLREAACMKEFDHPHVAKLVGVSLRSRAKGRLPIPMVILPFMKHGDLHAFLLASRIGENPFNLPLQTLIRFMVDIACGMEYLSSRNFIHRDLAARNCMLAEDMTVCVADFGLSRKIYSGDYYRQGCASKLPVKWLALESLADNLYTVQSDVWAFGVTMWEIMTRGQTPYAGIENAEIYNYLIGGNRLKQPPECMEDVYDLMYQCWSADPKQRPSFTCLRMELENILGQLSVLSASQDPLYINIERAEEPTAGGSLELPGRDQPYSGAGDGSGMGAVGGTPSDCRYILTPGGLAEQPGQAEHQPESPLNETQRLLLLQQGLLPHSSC
# [11] = target: T2, Tyrosine-protein kinase receptor TYRO3 (Homo sapiens); details: at 1 µM
# [12] = target: Tyrosine-protein kinase Yes (Homo sapiens) (UniProt P07947); details: at 0.1 µM
# Sequence of Tyrosine-protein kinase Yes (Homo sapiens) (P07947 2-543 limits assumed): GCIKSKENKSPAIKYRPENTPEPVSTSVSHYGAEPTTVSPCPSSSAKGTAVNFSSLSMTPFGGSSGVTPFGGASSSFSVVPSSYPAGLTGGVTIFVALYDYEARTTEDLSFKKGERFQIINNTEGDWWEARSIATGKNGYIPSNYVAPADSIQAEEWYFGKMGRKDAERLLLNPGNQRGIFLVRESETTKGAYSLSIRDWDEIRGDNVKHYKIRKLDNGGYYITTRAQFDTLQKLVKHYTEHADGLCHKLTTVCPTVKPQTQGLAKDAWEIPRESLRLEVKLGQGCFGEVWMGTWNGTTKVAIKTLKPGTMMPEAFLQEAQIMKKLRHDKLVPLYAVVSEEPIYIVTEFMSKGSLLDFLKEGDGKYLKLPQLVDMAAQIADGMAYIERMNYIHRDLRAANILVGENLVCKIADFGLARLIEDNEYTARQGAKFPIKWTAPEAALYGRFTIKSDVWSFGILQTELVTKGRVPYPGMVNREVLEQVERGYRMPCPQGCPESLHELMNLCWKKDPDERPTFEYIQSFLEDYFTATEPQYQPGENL
# [13] = target: Tyrosine-protein kinase Yes (Homo sapiens) (UniProt P07947); details: at 1 µM
# [14] = target: T3, Tyrosine-protein kinase ZAP-70 (Homo sapiens) (UniProt P43403); details: at 0.1 µM
# T3 sequence (whole entry): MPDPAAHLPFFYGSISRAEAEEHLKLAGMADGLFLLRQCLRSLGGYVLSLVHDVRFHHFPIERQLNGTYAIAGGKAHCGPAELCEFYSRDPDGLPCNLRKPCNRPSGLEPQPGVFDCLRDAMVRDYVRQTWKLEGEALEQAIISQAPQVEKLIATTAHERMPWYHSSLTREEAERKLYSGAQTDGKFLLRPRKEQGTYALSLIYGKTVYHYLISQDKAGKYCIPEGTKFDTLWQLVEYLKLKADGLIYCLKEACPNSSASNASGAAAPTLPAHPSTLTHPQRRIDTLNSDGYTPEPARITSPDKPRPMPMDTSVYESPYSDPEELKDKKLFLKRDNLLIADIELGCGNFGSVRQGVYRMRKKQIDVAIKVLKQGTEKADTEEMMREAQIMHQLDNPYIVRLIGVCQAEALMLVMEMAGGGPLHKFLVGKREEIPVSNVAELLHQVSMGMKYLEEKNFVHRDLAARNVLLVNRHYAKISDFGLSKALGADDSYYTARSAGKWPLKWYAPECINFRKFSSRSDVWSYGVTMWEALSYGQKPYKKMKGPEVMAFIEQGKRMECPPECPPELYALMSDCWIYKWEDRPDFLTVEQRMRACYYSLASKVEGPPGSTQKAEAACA
# [15] = target: T3, Tyrosine-protein kinase ZAP-70 (Homo sapiens); details: at 1 µM
# [16] = target: Serine/threonine-protein kinase B-raf (Homo sapiens) (UniProt P15056); details: at 0.1 µM
# Sequence of Serine/threonine-protein kinase B-raf (Homo sapiens) (P15056 whole entry): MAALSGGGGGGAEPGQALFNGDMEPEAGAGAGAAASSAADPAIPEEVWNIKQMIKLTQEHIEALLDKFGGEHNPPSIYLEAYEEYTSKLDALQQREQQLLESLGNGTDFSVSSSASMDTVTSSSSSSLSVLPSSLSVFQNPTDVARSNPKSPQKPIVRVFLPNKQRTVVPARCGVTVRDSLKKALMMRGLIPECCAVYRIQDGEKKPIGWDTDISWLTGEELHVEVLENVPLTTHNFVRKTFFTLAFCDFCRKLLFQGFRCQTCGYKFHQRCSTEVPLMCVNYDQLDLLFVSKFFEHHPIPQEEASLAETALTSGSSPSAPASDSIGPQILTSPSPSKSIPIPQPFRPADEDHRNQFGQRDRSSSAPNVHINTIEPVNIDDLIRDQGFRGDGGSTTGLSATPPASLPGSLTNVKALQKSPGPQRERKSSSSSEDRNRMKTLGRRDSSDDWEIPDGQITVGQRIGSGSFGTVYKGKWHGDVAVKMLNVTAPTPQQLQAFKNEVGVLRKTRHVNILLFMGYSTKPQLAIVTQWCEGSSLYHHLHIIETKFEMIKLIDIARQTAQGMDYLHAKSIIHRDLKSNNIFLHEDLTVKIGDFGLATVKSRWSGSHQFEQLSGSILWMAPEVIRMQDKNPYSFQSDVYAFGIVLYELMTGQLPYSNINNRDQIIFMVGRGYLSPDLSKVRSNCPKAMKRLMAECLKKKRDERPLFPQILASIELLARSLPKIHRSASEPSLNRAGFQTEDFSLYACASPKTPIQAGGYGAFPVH
# [17] = target: Serine/threonine-protein kinase B-raf (Homo sapiens) (UniProt P15056); details: at 1 µM
# [18] = test system: Serine/threonine-protein kinase B-raf (Homo sapiens), P15056 [V600E]; details: at 0.1 µM
# Sequence of Serine/threonine-protein kinase B-raf (Homo sapiens), P15056 [V600E] (P15056 whole entry V600E): as the sequence (P15056 whole entry) above, with V600E counted along it
# [19] = test system: Serine/threonine-protein kinase B-raf (Homo sapiens), P15056 [V600E]; details: at 1 µM
# [20] = target: RAF proto-oncogene serine/threonine-protein kinase (Homo sapiens) (UniProt P04049); details: at 0.1 µM;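 note: values are mean CRAF kinase inhibition from profiling of the GSK Published Kinase Inhibitor Set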
# Sequence of RAF proto-oncogene serine/threonine-protein kinase (Homo sapiens) (P04049 whole entry): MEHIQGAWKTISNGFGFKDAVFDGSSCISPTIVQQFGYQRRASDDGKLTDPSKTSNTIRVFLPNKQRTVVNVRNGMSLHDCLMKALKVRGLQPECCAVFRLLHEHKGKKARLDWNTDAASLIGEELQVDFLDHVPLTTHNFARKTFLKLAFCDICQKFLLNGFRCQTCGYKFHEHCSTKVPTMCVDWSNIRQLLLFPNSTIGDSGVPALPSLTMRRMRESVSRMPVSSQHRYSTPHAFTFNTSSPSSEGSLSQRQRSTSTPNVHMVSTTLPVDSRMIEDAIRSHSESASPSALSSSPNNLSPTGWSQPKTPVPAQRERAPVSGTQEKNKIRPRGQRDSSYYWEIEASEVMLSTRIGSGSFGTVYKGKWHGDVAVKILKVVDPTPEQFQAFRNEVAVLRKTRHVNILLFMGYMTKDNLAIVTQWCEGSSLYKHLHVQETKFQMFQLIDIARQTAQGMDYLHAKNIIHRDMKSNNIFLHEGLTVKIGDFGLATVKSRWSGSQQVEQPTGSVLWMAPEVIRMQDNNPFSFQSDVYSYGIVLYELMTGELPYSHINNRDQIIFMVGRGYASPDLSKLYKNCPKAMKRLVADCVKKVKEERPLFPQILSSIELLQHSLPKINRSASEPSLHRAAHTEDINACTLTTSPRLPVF
# Sequence of Tyrosine-protein kinase Fgr (Homo sapiens) (P09769 2-529 limits assumed): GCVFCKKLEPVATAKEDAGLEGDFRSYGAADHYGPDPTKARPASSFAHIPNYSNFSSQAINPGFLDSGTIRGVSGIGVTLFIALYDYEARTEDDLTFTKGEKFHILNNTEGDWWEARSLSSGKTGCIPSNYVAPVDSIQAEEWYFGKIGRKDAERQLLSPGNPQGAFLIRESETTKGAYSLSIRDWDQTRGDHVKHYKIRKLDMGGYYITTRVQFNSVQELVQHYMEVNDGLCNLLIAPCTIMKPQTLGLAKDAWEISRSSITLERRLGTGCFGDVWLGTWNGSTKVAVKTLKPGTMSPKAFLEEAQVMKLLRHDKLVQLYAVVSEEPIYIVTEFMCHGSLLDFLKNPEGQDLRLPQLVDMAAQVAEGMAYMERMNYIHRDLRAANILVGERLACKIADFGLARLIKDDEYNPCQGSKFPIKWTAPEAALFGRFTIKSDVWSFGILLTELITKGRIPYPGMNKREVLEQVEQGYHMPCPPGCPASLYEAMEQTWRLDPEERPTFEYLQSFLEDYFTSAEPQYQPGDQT
# Sequence of Fibroblast growth factor receptor 4 (Homo sapiens) (P22455 22-802 limits assumed): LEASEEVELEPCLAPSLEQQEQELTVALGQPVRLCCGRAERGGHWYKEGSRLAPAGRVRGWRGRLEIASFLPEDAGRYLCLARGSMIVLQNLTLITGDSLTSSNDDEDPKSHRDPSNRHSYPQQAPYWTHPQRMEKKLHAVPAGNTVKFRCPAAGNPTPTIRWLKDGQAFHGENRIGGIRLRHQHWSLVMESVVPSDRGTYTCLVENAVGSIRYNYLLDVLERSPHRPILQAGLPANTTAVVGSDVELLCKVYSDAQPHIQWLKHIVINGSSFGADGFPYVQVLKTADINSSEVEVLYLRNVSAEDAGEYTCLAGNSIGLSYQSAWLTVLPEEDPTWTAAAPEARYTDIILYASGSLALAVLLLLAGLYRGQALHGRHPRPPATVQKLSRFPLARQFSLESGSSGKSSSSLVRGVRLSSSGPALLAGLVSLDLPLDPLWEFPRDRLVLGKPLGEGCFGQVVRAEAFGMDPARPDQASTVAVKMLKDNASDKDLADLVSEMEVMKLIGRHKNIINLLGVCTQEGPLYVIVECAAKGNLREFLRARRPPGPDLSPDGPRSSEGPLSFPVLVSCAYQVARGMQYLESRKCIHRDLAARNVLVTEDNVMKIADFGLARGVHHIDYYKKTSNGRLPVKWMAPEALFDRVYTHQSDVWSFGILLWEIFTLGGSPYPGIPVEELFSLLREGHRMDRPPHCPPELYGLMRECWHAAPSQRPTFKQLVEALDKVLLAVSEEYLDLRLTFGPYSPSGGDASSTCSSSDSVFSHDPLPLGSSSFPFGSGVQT
Structure (SMILES),inhibition [1] [%],inhibition [2] [%],inhibition [3] [%],inhibition [4] [%],inhibition [5] [%],inhibition [6] [%],inhibition [7] [%],inhibition [8] [%],inhibition [9] [%],inhibition [10] [%],inhibition [11] [%],inhibition [12] [%],inhibition [13] [%],inhibition [14] [%],inhibition [15] [%],inhibition [16] [%],inhibition [17] [%],inhibition [18] [%],inhibition [19] [%],inhibition [20] [%]
N#Cc1ccc(Oc2nccc(-c3c(-c4ccc(F)cc4)ncn3C3CCNCC3)n2)cc1,-0.84,3.69,6.62,-0.44,-0.67,-0.97,3.98,-7.02,-0.38,2.69,3.55,3.38,3.87,-0.57,1.9,6.93,6.24,4.98,4.44,-1.66
Nc1nccc(-c2c(-c3ccc(F)cc3)ncn2C2CCC(O)CC2)n1 (stereo not given),0.55,1.87,16.5,0.09,1.16,1.8,-0.14,3.94,0.09,0.62,2.9,5.1,40,-8.32,1.54,-2.22,-1.06,-3.35,-2.66,-4.81
COc1cccc(/C=N/Nc2ncnc3c2cnn3-c2cccc(OC)c2)c1,0.32,1.37,8.08,3.79,0.71,0.18,4.83,-0.05,-1.11,3.49,4.49,2.39,8.43,1.23,2.81,4.82,6.54,4.25,4.68,1.07
CS(=O)(=O)CCNCc1cc(-c2cc3c(Nc4ccc(OCc5cccc(F)c5)c(Cl)c4)ncnc3s2)cs1,1.36,2.51,4.32,0.1,0.78,2.69,6.93,-4.23,-4,2.21,4.28,3.05,6.33,2.63,1.06,6.76,9.8,4.4,5.09,2.35
COc1ccc2cc(-c3c(-c4ccncc4)nc(-c4ccc([S+](C)[O-])cc4C)n3C)ccc2c1 (stereo not given),2.85,0.53,4.65,0.86,5.84,-0.09,-1,0.23,0.94,0.37,2.2,3.84,21.3,-0.83,-0.09,0.29,-0.78,-0.1,-0.41,-0.64
Cc1ccc(NC(=O)c2ccoc2)cc1-c1ccc(C(=O)NCC2CC2)cc1,1.63,2.23,3.07,1.47,8.07,0.8,0.9,-5.38,-0.16,0.97,3.21,3.34,1.5,-0.49,1.63,3.14,2.28,2.97,1.81,0.61
CN1CCN(CCCNc2nc3ccc(Oc4ccc(NC(=O)Nc5cc(C(F)(F)F)ccc5F)cc4)cc3[nH]2)CC1,-0.18,1.31,8.15,12.7,40.7,15,61.2,-5.77,0.88,1.94,19.1,-0.61,-1.74,-0.98,2.82,2.28,13.7,2.94,16.6,2.41
CS(=O)(=O)CCNCc1ccc(-c2ccc3ncnc(Nc4ccc(OCc5ccccc5)c(Br)c4)c3c2)o1,-1.47,4.84,10.8,-0.47,2.16,4.34,1.3,-8.89,-4.08,2.52,2.72,4.45,20.7,-2.48,-1.83,4.73,4.32,3.23,2.38,3.26
Fc1ccc(-c2ncn(C3CCNCC3)c2-c2ccnc(Oc3ccc(Oc4ccccc4)cc3)n2)cc1,3.31,-0.13,4.83,-0.48,3.29,2.97,1.85,-3.32,-3.59,1.47,2.08,0.21,4.26,0.95,0.36,6.4,11.6,4.03,8.67,1.44
FC(F)(F)c1cccc(Nc2nccc(-c3cnn4nc(-c5ccccc5)ccc34)n2)c1,1.26,2.98,8.69,2.04,1.17,1.84,18.2,-4.32,-5.81,-0.57,0.62,2.51,24.8,0.98,2.56,3.36,4.64,2.72,4.02,-0.56
COc1ccc(-c2ccc3c(NC(=O)C4CC4)n[nH]c3n2)cc1,0.39,3.05,6.74,-0.58,0.09,0.61,3.42,-3.58,-0.42,2.92,21.7,2.13,8.75,0.8,-3.24,3.14,2,3.73,1.97,-1.88
C#Cc1cccc(Nc2ncnc3ccc(OCCCCNCCS(C)(=O)=O)cc23)c1,-1.61,10.5,15.5,2.51,4.95,1.29,2.94,3.91,-1.47,2.65,8.46,4.13,12.3,-1.39,-2.29,8.08,6.4,8.35,5.48,-5.79
O=C(Nc1n[nH]c2cc(-c3cc(F)ccc3F)ccc12)C1CC1,0.78,3.33,7.71,0.6,1.91,1.12,4.67,-5.43,-2.35,3.8,11.7,2.25,8.92,0.04,-0.4,5.1,7.61,5.62,6.3,-1.79
